Source: PubChem BioAssay
Calls of active or inactive are those of the source. The rule behind the calls is not given here.

target: Pantothenate synthetase (Mycobacterium tuberculosis (strain ATCC 25618 / H37Rv)) (UniProt P9WIL5); assay: Coupled enzyme confirmation of inhibitors against recombinant Mtb PanC (AID 375); conditions: coupled enzyme assay; at 10 µM, active compounds read high;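 note: 0% = full reaction with vehicle and 100% = no enzyme background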
Sequence (P9WIL5 whole entry, looked up): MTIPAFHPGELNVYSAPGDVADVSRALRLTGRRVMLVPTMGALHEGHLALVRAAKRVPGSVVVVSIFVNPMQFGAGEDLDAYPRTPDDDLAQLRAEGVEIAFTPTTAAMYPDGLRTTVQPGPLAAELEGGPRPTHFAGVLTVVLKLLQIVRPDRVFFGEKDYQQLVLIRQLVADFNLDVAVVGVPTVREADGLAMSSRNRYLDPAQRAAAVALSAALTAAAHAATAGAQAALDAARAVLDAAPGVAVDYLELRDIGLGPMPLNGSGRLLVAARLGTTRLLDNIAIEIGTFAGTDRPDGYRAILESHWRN

SMILES	inhibition
C=CCn1c2ccccc2c2nnc(SCC(=O)NC(C(=O)OC)C(C)C)nc21 (stereo not given)	4% (inactive)
CC(C)C(NC(=O)OCc1ccccc1)C(=O)OCC(=O)NCc1ccco1 (stereo not given)	7% (inactive)
CC(C)CNS(=O)(=O)c1ccc(OCC(=O)Nc2ccc3c(c2)OCO3)c(Cl)c1	6% (inactive)
CC1=C(C(=O)N2CCOCC2)C(c2ccccc2F)C2=C(CCCC2=O)N1 (stereo not given)	3% (inactive)
C=CCSC1=C(C#N)C(c2ccccc2C)CC(=O)N1 (stereo not given)	0% (inactive)
N#Cc1nc(-c2cccs2)oc1NCc1ccc(Cl)cc1	0% (inactive)
Cc1nc(N2CCC(C)CC2)c2c(C)c(C(=O)O)sc2n1	0% (inactive)
CCc1[nH]nc2c1C(c1ccncc1)C(C#N)=C(N)O2 (stereo not given)	4% (inactive)
Cc1noc(COc2ccccc2OCC(O)CNC(C)(C)C)n1 (stereo not given)	4% (inactive)
CSc1ccccc1NC(=O)CN(c1ccccc1)S(=O)(=O)N(C)C	3% (inactive)
O=C(CN1CCN(c2ncccn2)CC1)Nc1ccccc1-n1cccc1	0% (inactive)
COc1cccc(N2C(=O)C(O)=C(C(C)=O)C2c2ccc(OC)c(OC)c2)c1 (stereo not given)	0% (inactive)
CSC1CCCCC1(O)CSc1nc2c(cc1C#N)CCCC2 (stereo not given)	4% (inactive)
CC(C)Cn1c(N)c(C(=O)NCCN2CCOCC2)c2nc3ccccc3nc21	0% (inactive)
CCOC(=O)c1ccc2[nH]c(C)c(CN3CCN(C)CC3)c(=O)c2c1	0% (inactive)
CCN(CC)CCNC(=O)c1ccc(N2CCCCC2)c(NS(=O)(=O)c2ccc(C)cc2)c1	12% (inactive)
CCOc1ccc(C2CC(=O)NC3=C2C(=O)CCC3)cc1Cl (stereo not given)	0% (inactive)
C/C(=C\c1cc(C(=O)O)c(C)o1)CO	0% (inactive)
COc1ccc(CCN2CC(O)=C(c3nc4ccccc4c(=O)[nH]3)C2=N)cc1OC	0% (inactive)
CN(C)CCNc1oc(-c2ccccc2F)nc1C#N	1% (inactive)

SMILES	inhibition
CCCCN(Cc1cc2cc(OC)ccc2[nH]c1=O)C(=O)COc1ccccc1	2% (inactive)
CC(=O)NC(Cc1ccccc1)C(=O)NC1CCN(C(=O)c2cnccn2)CC1 (stereo not given)	0% (inactive)
CCN(CCCNC(=O)C1CCCN(S(=O)(=O)c2cnc[nH]2)C1)c1ccccc1 (stereo not given)	1% (inactive)
CC(=Nc1cccc(O)c1)c1sc2ccccc2c1O	0% (inactive)
O=C(NC1(C(F)(F)F)C(=O)Nc2c1c(=O)[nH]c(=O)n2Cc1ccco1)C1CCCCC1 (stereo not given)	0% (inactive)
CCOC(=O)c1cccc(NC(=O)CSc2nc3cccnc3n2C)c1	0% (inactive)
Cc1nnc2sc(-c3cccc(NC(=O)c4cccnc4)c3)nn12	0% (inactive)
Nc1nnnn1NCc1cccc(OCc2ccccc2)c1	0% (inactive)
CCC(=O)N1CCc2cc(S(=O)(=O)CCC(=O)Nc3c(C)n(C)n(-c4ccccc4)c3=O)ccc21	7% (inactive)
COc1ccccc1-c1cn[nH]c(=S)n1	11% (inactive)
COc1ccc(CN2C(=O)c3ccccc3C2C(=O)NC2CCCC2)c(OC)c1 (stereo not given)	0% (inactive)
CCc1cccc2c3c([nH]c12)C(CC)(CC(=O)O)OCC3 (stereo not given)	0% (inactive)
O=C(CSCc1n[nH]c(=O)[nH]1)NCCOc1cccc(Oc2ccccc2)c1	1% (inactive)
O=c1ccn(Cc2ccccc2Cl)cc1	0% (inactive)
CCn1cc(C(=O)NCCC2=CCCCC2)c(=O)c2cc(S(=O)(=O)N(C)C)ccc21	0% (inactive)
Cc1nnc2ccc(N3CCN(c4cccc(C(F)(F)F)c4)CC3)nn12	0% (inactive)
Cn1c(SCC(=O)c2ccc(-c3ccccc3)cc2)nnc1-c1ccco1	2% (inactive)
FC(F)(F)c1cccc(N2CCN(c3nnnn3-c3ccccc3)CC2)c1	0% (inactive)
Cc1cccc(-c2c3c(=O)n(C)c(=O)n(C)c3cn2-c2ccc(O)cc2)c1	0% (inactive)
c1cncc(-c2nnc3sc(-c4ccco4)nn23)c1	0% (inactive)
